About 79,000 compounds went through this panel and 15% of them were active in at least one assay; those are over-represented in the sample as a whole. Unmarked numbers belong to inactive results. Calls of active or inactive are those of the source. Rule as the data show it: active = growth inhibition above about 70%; inactive = the rest. Where a SMILES comes first, the peptide text is derived from it. [ ]: non-standard residue; d: D form. The star is where a group is joined. ξ: configuration not given here. ξF = NC(Cc1ccccc1)C(=O)O; Cbz = O=C(OCc1ccccc1)*; Aib = CC(C)(N)C(=O)O
Columns and labels:
[1] = NCI Yeast Anticancer Drug Screen. Data for the rad50 strain (AID 155);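 also: 0% = growth of vehicle-only cultures of the same strain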; details: S. cerevisiae rad50 strain growth inhibition; at 50.0 µM; hits give high values
How it was run: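 Vehicle-treated cultures provide the reference for the growth inhibition reported for compound-exposed, repair-deficient yeast.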

[2] = NCI Yeast Anticancer Drug Screen. Data for the mec2-1 strain (AID 157); details: S. cerevisiae mec2-1 strain, at 50.0 µM, hits give high values
How it was run: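 Vehicle-treated cultures served as reference for growth inhibition of compound-exposed mec2-1 yeast.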

[3] = NCI Yeast Anticancer Drug Screen. Data for the sgs1 mgt1 strain (AID 161);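 also: 0% = growth of cultures given vehicle only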; details: S. cerevisiae sgs1 mgt1 strain, at 50.0 µM, hits give high values
How it was run: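 Inhibition of yeast growth, normalised to vehicle-treated controls, is reported for a strain bearing genetic alterations in DNA damage repair.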

[4] = NCI Yeast Anticancer Drug Screen. Data for the cln2 rad14 strain (AID 165);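 also: 0% = growth equal to vehicle treated cultures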; details: S. cerevisiae cln2 rad14 strain, at 50.0 µM, hits give high values
How it was run: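 Each compound was tested on cln2 rad14 yeast. Inhibition of growth was calculated against vehicle-exposed controls.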

[5] = NCI Yeast Anticancer Drug Screen. Data for the bub3 strain (AID 167); details: S. cerevisiae bub3 mutant strain, at 50.0 µM, hits give high values
How it was run: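 Mutant yeast screening strain plus compound; vehicle-treated cultures serve as the 0% inhibition reference.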

[6] = NCI Yeast Anticancer Drug Screen. Data for the mlh1 rad18 strain (AID 175); details: S. cerevisiae mlh1 rad18 strain growth inhibition; at 50.0 µM; hits give high values
How it was run: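 Vehicle-treated cultures served as the reference for growth inhibition in a yeast strain carrying DNA damage repair alterations exposed to each compound.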

Row | Structure (SMILES) | growth inhibition [1] | growth inhibition [2] | growth inhibition [3] | growth inhibition [4] | growth inhibition [5] | growth inhibition [6] [%]
1 | CCc1c(NCCO)c(C(=O)NCCO)c2nc3ccccc3n2c1NCCO | 2.2% | 9.65% | -3.1% | -14.1% | -7.3% | –
2 | O=c1ncc2ccccc2[nH]1 | -19.9% | -10.7% | -9.6% | -4.3% | -12.8% | –
3 | CC(C)(NC(=O)OCc1ccccc1)C(=O)NC(Cc1ccccc1)C(=O)O (configuration not stated) (Cbz-[Aib]-[ξF]-OH) | -26.6% | -61% | -5.7% | 19.8% | 11.2% | –
4 | CC(O)C(F)(F)F (configuration not stated) | 18.2% | -8.8% | 7.65% | 15.9% | -3.75% | –
5 | CCCCCCSc1ccc([N+](=O)[O-])cc1[N+](=O)[O-] | 4.95% | -6% | -10.6% | -6.8% | 24.9% | –
6 | CC1=C(C(=O)NCc2ccccc2)C(c2ccco2)C(C(=O)NCc2ccccc2)=C(C)N1 | -34.5% | -20.4% | -37.5% | -13.3% | -9.9% | –
7 | CN(C)CCCn1cnc2cc(Cl)c(Cl)cc21 | 0.2% | -6.4% | -21% | -0.8% | 9.95% | –
8 | CC1(C)C2CCC13CS(=O)(=O)N1O[C@]13C(=O)O2 (some centres not stated) | 19.3% | 2.7% | 6.55% | 15.1% | -1.05% | –
9 | O=NN(CC1(O)OCC(O)C(O)C1O)C(Cc1c[nH]c2ccccc12)C(=O)O (configuration not stated) | -8.7% | -22.9% | -27.1% | 2.1% | -0.5% | –
10 | COc1ccc(NC(=O)CC(=O)N/N=C/c2ccc(N(CCC#N)S(=O)(=O)c3ccccc3)cc2)cc1 | -35.5% | -11.8% | -29.5% | 8.15% | -11.2% | –
11 | Nc1ncnc2c1ncn2C1CC(O)C(COP(=O)(O)O)O1 (configuration not stated) | 0.15% | -4.65% | 0.85% | -23.4% | 0.45% | –
12 | CCCCCCCCCCCCCCCCCC(=O)N1CC[N+](C)(C)CC1 | 99.7% (active) | 99.7% (active) | 99.7% (active) | 99% (active) | 99.3% (active) | –
13 | C=CCCCCCCCCC(=O)NCC1CCCCO1 (configuration not stated) | 2.8% | -0.5% | 67.6% | -1.35% | 10.1% | –
14 | C=C(C)C(O)CC (configuration not stated) | 24.6% | -30.7% | 15.3% | 4.3% | 10.9% | –
15 | N#C/C(=C\c1c[nH]c2ccccc12)c1ccc([N+](=O)[O-])cc1 | -13.9% | -10% | 5.45% | 3.45% | -5.2% | –
16 | CC1CC2=Cc3c(O)c(O)cc(O)c3C(=O)C2=CO1 (configuration not stated) | -5.5% | -31.7% | -19.7% | -11.6% | -5.7% | –
17 | CC(=O)Nc1cc2c(cc1Br)-c1ccc(Br)cc1C2 | 32.4% | 8.4% | 11.8% | 15.6% | -2.45% | –
18 | CCOC(=O)CSc1[nH]c2nc(C)nc(Cl)c2c1C#N | -20.7% | 8.3% | -5.2% | -6.65% | -3.45% | –
19 | CS/N=C(/c1ccc(/C(=N/SC)N(C)C)cc1)N(C)C | 0.9% | -8.5% | 8.8% | -5.35% | -24.4% | –
20 | O=C1C=CC(=NCl)C=C1 | -18.6% | -24.9% | 4.35% | -21.9% | 1.15% | –
21 | Cc1ccc(OC(=O)c2ccccc2)cc1CC(Cl)(Cl)Cl | -0.75% | -6% | -9.3% | -19.3% | 2.8% | –
22 | C[Si](C)(C)CCCn1ccc(=O)[nH]c1=O | 45.6% | 7.45% | 27.8% | -8.15% | 29.4% | –
23 | CCOC(=O)c1[nH]c(Cc2[nH]c(Cc3[nH]c(C(=O)OCC)c(C)c3C(=O)OCC)c(C(=O)OCC)c2C)c(C(=O)OCC)c1C | 36.1% | 21.2% | 45.2% | 37.5% | 24.7% | –
24 | CCOc1ccc(C(=O)OCCCl)cc1 | 9.85% | 0.75% | -3.1% | 5.25% | 6.75% | –

Row | Structure (SMILES) | growth inhibition [1] | growth inhibition [2] | growth inhibition [3] | growth inhibition [4] | growth inhibition [5] | growth inhibition [6] [%]
25 | COc1cc(CCCOC(=O)/C=C/c2ccc(O)c(O)c2)cc(O)c1O | 19.1% | -18.3% | 1.05% | -17.4% | -0.8% | –
26 | O=c1n(CCCN2CCN(c3cccc(Cl)c3)CC2)nc2ccccn12 | 45.9% | 11.4% | 21.9% | 19.8% | -1.4% | –
27 | COc1cc2c(cc1C)C1=C(C)C(=O)OC1[C@@H](O)[C@@H]2C (some centres not stated) | 16.9% | 11.6% | 18.4% | 3.45% | 18.9% | –
28 | Cc1cccc(SC(=O)Nc2cc([N+](=O)[O-])ccc2Cl)c1 | 6.9% | 4.4% | 11.6% | 10.6% | 17.6% | –
29 | Cc1ccccc1-n1c(C)nc2cc(NCC(=O)c3ccccc3)ccc2c1=O | 32.9% | -9.8% | -2.3% | -0.5% | -1.6% | –
30 | N/C(=N\S(=O)(=O)c1cc(C(F)(F)F)cc(C(F)(F)F)c1)c1ccncc1 | 4.95% | 11.2% | 23.9% | 1.3% | 19.6% | –
31 | Nc1ccc(C(=O)O)cn1 | -20.4% | -11.1% | 29.6% | -34.5% | 9.95% | –
32 | C/C(=N/N(C)C)c1ccc(C)cc1 | 20.3% | -5.75% | 3.25% | -26.9% | 0.6% | –
33 | O=C(CCSC(=S)Nc1ccc(Cl)cc1)NNc1ccccc1 | 1.8% | -25.1% | -0.65% | -30.4% | 6.6% | –
34 | CCOC(=O)C1=C(C)N(NC(N)=O)C(C)(O)C12CCOC2=O (configuration not stated) | 32% | 0% | -10.8% | 13.1% | 3.2% | –
35 | CCSSC12CCCN1C(=O)C1CCCN1C2=O (configuration not stated) | 49% | 40.9% | 9.4% | -40% | 20.6% | –
36 | CC(C)(CO)NC(=O)c1ccccc1Br | -31.9% | -11.7% | -8.6% | 1.55% | -13.9% | –
37 | COc1ccc(C2C(Cl)C(=O)N2NC(=O)c2ccccc2O)cc1OC (configuration not stated) | 2.85% | -12.1% | -18.6% | 15.4% | -22.4% | –
38 | COC1=CC(=O)c2ccc(C(C)C)cc2C1(C)C1=NC(C)(C)CO1 (configuration not stated) | -1.55% | -14.4% | -0.85% | 16.8% | -6.45% | –
39 | O=C(Cl)c1cc(Cl)cc(Cl)c1Br | 12.9% | 4.7% | 34.5% | 17.6% | 15.9% | –
40 | C=CCOC1OC(CS(=O)(=O)O)C(OC(C)=O)C(OC(C)=O)C1OC(C)=O (configuration not stated) | 17.9% | 4.2% | -1.1% | 21.6% | -2.75% | –
41 | Cc1cc(/C=C\[N+](=O)[O-])c(C)c2c1oc1ccccc12 | -10.8% | -2.55% | 2.1% | 4.75% | 2.4% | -7.05
42 | CS(=O)(=O)OCC1C2CCC(CC2)C1COS(C)(=O)=O (configuration not stated) | 4.5% | 17.3% | 10.2% | -15.8% | -13.2% | -11.5
43 | CN(C)c1ccc(N=C(C#CC#Cc2ccccc2)c2ccccc2)cc1 | 3.85% | -4% | 7.55% | -42.4% | -19.4% | 24.8
44 | c1ccc2oc(N3CCN(c4nc5ccccc5o4)CC3)nc2c1 | 4.45% | -0.2% | -9.1% | 5.85% | 12% | -12.2
45 | O=C(O)C(C(=O)O)C1CCCCCC1 | -34.4% | -6.6% | -17.9% | -29.9% | -1.9% | 14.2
46 | Nc1nc(C2CCCC2)c(Br)c(=O)[nH]1 | -24.2% | -3.75% | -17.4% | 2.45% | 2.7% | -8.75
47 | O=C(NCCO)Nc1ccccc1F | 10.2% | 3.65% | -3.65% | -27.3% | -7.75% | 5.55
